From PubChem BioAssay AID2242 (National Center for Advancing Translational Sciences (NCATS), 2010)
Out of some 200,000 compounds screened, about 720 (0.36%) were called active. Inconclusive results (about 8%) are left out. Calls come from the whole dose curve; as a rule, active = well fitted activation curve with a large enough effect; inconclusive = small, poorly fitted or top-dose-only effect, or effect the other way, or another doubt; inactive = flat fitted curve, though single readings scatter. The list shows a part of the results.

Target: Lysosomal alpha-glucosidase (Homo sapiens) (UniProt P10253)
Experiment: qHTS Assay for Activators of Human alpha-Glucosidase as a Potential Chaperone Treatment of Pompe Disease; note: nearly all actives have a fitted effect of over 80% in size
Conditions: purified enzyme, 4-MU-alpha-glucoside fluorescence, 20 min; series mostly up to 76.9 µM
Procedure, shortened: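 Compounds titrated up to 77 uM against 4 nM enzyme and 400 uM methylumbelliferyl substrate at room temperature, 20 min, pH 5.0. Basic stop, then 4-methylumbelliferone fluorescence (365/440 nm) normalized to no-enzyme and enzyme controls; Hill-equation AC50.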
Potency is the fitted concentration of half-maximal effect.

Potency, active:
N#Cc1c(-c2cccc(Br)c2)cc(-c2ccco2)[nH]c1=O 39.8 µM, CC(=O)Oc1cc2oc(=O)cc(C)c2cc1OC(C)=O 31.6 µM, CCCc1cc(=O)oc2c(CN3CCCC3)c(O)ccc12 35.5 µM, O=C(NC1CC1)c1cc2c(s1)-c1ccccc1OC2 35.5 µM, COCCN1C=C(C(=O)OC)C(c2ccccc2Cl)C(C(=O)OC)=C1 31.6 µM, CC(C)Nc1oc(-c2cccc3ccccc23)nc1C#N 35.5 µM, COC(=O)Cc1c(C)c2ccc(O)c(CN3CCCC(C)C3)c2oc1=O (centres undefined) 35.5 µM, COc1cccc(-c2nc(N3CCN(Cc4ccccc4)CC3)c3ccccc3n2)c1O 39.8 µM, CSc1nnc(-c2cc3c(s2)-c2ccccc2CC3)o1 35.5 µM, CCCCc1cc(=O)oc2c(CN(CC)CC)c(O)c(Cl)cc12 35.5 µM, COCCn1c(=O)[nH]c2cc(C(=O)NC(C)C)ccc2c1=O 35.5 µM, Cc1ccc(-c2nn(-c3ccccc3)cc2/C=C/C(=O)Nc2nccs2)cc1 35.5 µM, COc1ccccc1C1CC(c2ccco2)=NN1c1ccccc1 (centres undefined) 31.6 µM, CCCCc1cc(=O)oc2c(CN(C)C)c(O)ccc12 35.5 µM, CCOC(=O)c1cc2c(=O)n3ccccc3nc2n(CCOC)c1=NC(=O)C(C)(C)C 35.5 µM, Cc1cc(=O)oc2cc(NS(=O)(=O)c3ccccc3)ccc12 35.5 µM, Cc1cc(C)[n+](-c2ccc(F)cc2)c2[nH]c(=O)[nH]c(=O)c12 35.5 µM, CN(C)c1oc(-c2cccs2)nc1C#N 39.8 µM, Cc1cc(NCCCCO)n2c(nc3ccccc32)c1C#N 35.5 µM, C=CCNc1nc(N)c(C(=C(C#N)C#N)c2ccccc2)s1 35.5 µM, CCC(NC(=O)OC(C)(C)C)C(=O)Oc1ccc2c3c(c(=O)oc2c1)CCC3 (centres undefined) 35.5 µM, COc1cccc(-c2cc3nc(-c4ccccc4)cc(N4CCC5(CC4)OCCO5)n3n2)c1 39.8 µM, c1ccc2c(NCC3CCCO3)nc(N3CCCCC3)nc2c1 (centres undefined) 39.8 µM, COC(=O)C1=CNC=C(C(=O)OC)C1c1ccccc1Cl 31.6 µM, Nc1ccccc1-c1nnc(-c2ccc(-c3ccccc3)cc2)o1 35.5 µM, Cc1ccc(-c2cn3cccnc3n2)cc1NC(=O)c1ccc(Br)o1 35.5 µM, Cc1c(C)c2cc(Cl)c(O)c(CN3CCN(C)CC3)c2oc1=O 25.1 µM, COCCN1C=C(C(=O)OC)C(c2ccccc2C(F)(F)F)C(C(=O)OC)=C1 35.5 µM, CN(C)CCNc1oc(/C=C/c2ccccc2)nc1C#N 35.5 µM, COCCn1cc(C(=O)N2CCN(C)CC2)c2c3ccccc3n(C)c2c1=O 35.5 µM, CCOC(=O)c1c(N)n(CC(C)NC(=O)C2CC2)c2nc3ccccc3nc12 (centres undefined) 35.5 µM, N#Cc1c(C(F)(F)F)cc(-c2cccc(Cl)c2)[nH]c1=O 39.8 µM, CCOC(=O)c1cc2c(=O)n3ccccc3nc2n(CCOC)c1=NC(=O)c1ccncc1 31.6 µM, Nc1ccc(-c2nc3ccc(C(=O)O)cc3s2)cc1 35.5 µM, Nc1cccc2nc3ccccc3cc12 28.2 µM, CC(C)n1c(=NC(=O)c2ccco2)c(C#N)cc2c(=O)n3ccccc3cc21 31.6 µM, CCc1ccc(S(=O)(=O)c2nnn3c2nc(NCCNC(C)=O)c2ccccc23)cc1 31.6 µM, CCSc1ccc(-c2nn(-c3ccccc3)cc2/C=C(/C#N)C(=O)NC)cc1 25.1 µM, O=S1(=O)CCN2C=C(Cl)C=C(Cl)C2=N1 35.5 µM, CCCc1cc(=O)oc2c(CN3CCCC3)c(O)c(Cl)cc12 35.5 µM, Cc1ccc2c(c1)c1ncnc(N3CCC4(CC3)OCCO4)c1n2C 39.8 µM, Cc1c(-c2cccc(NC(=O)c3cccs3)c2)nc2ncccn12 31.6 µM, N#Cc1c(N)n(CCCN2CCOCC2)c2nc3ccccc3nc12 35.5 µM, O=C(NC1CCC(O)CC1)c1cc(-c2ccco2)nc2ccccc12 (centres undefined) 39.8 µM, CCN1CCN(C(=O)c2cc3c(=O)n4ccccc4nc3n2Cc2ccccc2)CC1 31.6 µM, Cc1c(-c2cccc(NC(=O)c3ccco3)c2)nc2ncccn12 35.5 µM, COc1ccccc1-c1cc(C(F)(F)F)c(C#N)c(=O)[nH]1 39.8 µM, CC(C)CCn1c(N)c(S(=O)(=O)c2cccs2)c2nc3ccccc3nc21 35.5 µM, Cc1ccc(-c2cc(-c3ccccc3Cl)c(C#N)c(N)n2)o1 28.2 µM, Nc1nc(N)c2nc(-c3ccccc3)c(N)nc2n1 39.8 µM, COC(=O)C1=CN(C)C=C(C(=O)OC)C1c1ccc(Cl)cc1Cl 25.1 µM, CCCCCn1c(=O)c(-c2nc3ccccc3[nH]2)c(O)c2ccccc21 39.8 µM, O=C(c1cc2c(s1)-c1ccccc1OC2)N1CCCC1 28.2 µM, O=C(CN1C(=O)/C(=C\c2cccc(Cl)c2)Oc2ccccc21)N1CCN(c2ccccn2)CC1 3.98 µM, Cc1cc(=O)oc2cc(NS(=O)(=O)c3ccc(F)cc3)ccc12 35.5 µM, CC(=O)Nc1nc2ccc(-c3nc4ccccc4o3)cc2s1 25.1 µM, Cc1nc2ccc(S(=O)(=O)Nc3ccc(-c4nc5cccnc5s4)cc3)cc2s1 35.5 µM, CCOC(=O)C1=CN(CC2CCCO2)C=C(C(=O)OCC)C1c1ccccc1C(F)(F)F (centres undefined) 35.5 µM, COC(=O)c1ccccc1NC(=O)/C=C/c1cc(OC)c(OC)c(OC)c1 35.5 µM, CCN(CC)CCCNC(=O)CCC(=O)Nc1ccc2nc(N3CCC(C)CC3)cc(C)c2c1 39.8 µM, CCC(=O)Nc1c(OC(=O)CC)ccc2c(C)cc(=O)oc12 35.5 µM, CCc1cc(=O)oc2c(C)c(O)c(CN3CCCCC3)cc12 35.5 µM, COc1ccccc1N=c1oc2cc(O)ccc2cc1C(N)=O 28.2 µM, CC(=O)c1cc2cc(O)ccc2o1 35.5 µM, CSc1nc2oc3c(c2c2nncn12)CC(C)(C)SC3 39.8 µM, CCCc1cc(=O)oc2c(CN3CCOCC3)c(O)ccc12 31.6 µM, CCN1C=C(C(=O)OC)C(c2cccc(C)c2)C(C(=O)OC)=C1 35.5 µM, O=c1cccc2n1Cc1cc3ccccc3nc1-2 35.5 µM, C=CCNc1oc(-c2cccc3ccccc23)nc1C#N 31.6 µM, COC(=O)C1=CN(CC2CCCO2)C=C(C(=O)OC)C1c1ccsc1 (centres undefined) 35.5 µM, COCc1cc(=O)n2c([nH]c3ccccc32)c1C#N 35.5 µM, CN1C(=O)c2ccccc2N(C)C1c1ccccc1Cl (centres undefined) 39.8 µM, CCOC(=O)c1cc2c(=O)n3ccccc3nc2n(CCCOC)c1=NC(=O)c1cccnc1 35.5 µM, CCCNC(=O)c1c(N)n(-c2cccc(OC)c2)c2nc3ccccc3nc12 35.5 µM, Cc1ccc(S(=O)(=O)NC(CC(C)C)C(=O)Oc2ccc3c4c(c(=O)oc3c2)CCC4)cc1 (centres undefined) 35.5 µM, N#Cc1cc2c(=O)n3ccccc3nc2n(-c2ccccc2Cl)c1=O 35.5 µM, O=C1c2cnc3ncnn3c2CC2c3ccccc3CCN12 (centres undefined) 12.6 µM, N#Cc1c(C(F)(F)F)cc(-c2ccc(F)cc2)[nH]c1=O 35.5 µM, Cc1c(C#N)c(N)nc2c3c(sc12)NC(=O)CC3c1ccccc1 (centres undefined) 5.01 µM, COC(=O)C1=C(C)NC2=C(C(=O)CCC2)C1c1cccc(C)n1 (centres undefined) 28.2 µM, CC(=O)Oc1ccc2cc(-c3nc4ccccc4n3C)c(=O)oc2c1 35.5 µM, O=C(Nc1ccc(-c2nc3ccccc3[nH]2)cc1)c1cccc(N2C(=O)CCC2=O)c1 35.5 µM, Fc1ccc(C2=NN(c3ccccc3)C(c3ccco3)C2)cc1 (centres undefined) 35.5 µM, CC(C)c1cc(=O)oc2c3c4c(cc12)CCCN4CCC3 35.5 µM, Cc1c(O)c(CN2CCCC2)cc2c3c(c(=O)oc12)CCC3 39.8 µM, Nc1c(C(=O)NCCN2CCOCC2)c2nc3ccccc3nc2n1CCc1ccccc1F 39.8 µM, CCC(N=c1cc(-c2ccc(OC)cc2)oc2ccc(C)cc12)C(=O)O (centres undefined) 31.6 µM, C=CCN(c1ccccc1)S(=O)(=O)c1cccc(C(=O)Oc2ccc3c(C)cc(=O)oc3c2)c1 35.5 µM, Cc1ccc(N2N=C(c3ccc(F)cc3)CC2c2ccco2)cc1 (centres undefined) 28.2 µM, COC(=O)C1=CN(C)C=C(C(=O)OC)C1c1ccccc1Cl 31.6 µM, N#Cc1cc2c(=O)n3ccccc3nc2n(-c2ccc(Cl)cc2)c1=O 35.5 µM, OCCN(CCO)c1ccc2ccccc2c1 35.5 µM, CCCCCn1c(-c2ccco2)nc2nc3ccccc3nc21 39.8 µM, CC(NC(=O)CCSc1nc(-c2ccc3c(c2)OCO3)cc(C(F)(F)F)n1)c1ccccc1 (centres undefined) 35.5 µM, Nc1c(C(=O)NCCN2CCOCC2)c2nc3ccccc3nc2n1-c1ccccc1 35.5 µM, CCC(C)n1c(-c2ccco2)nc2nc3ccccc3nc21 (centres undefined) 39.8 µM, Nc1c(Cl)cc(Cl)cc1C(=O)OCC(=O)NC1CC1 35.5 µM, CCOc1ccccc1N=c1oc2cc(O)ccc2cc1C(=O)NCC1CCCO1 (centres undefined) 31.6 µM, O=c1[nH]cnc2nc(-c3ccccc3)c(-c3ccccc3)nc12 35.5 µM
